# Measured values reported in PubChem BioAssay (NCI).
# Values joined by “and” are separate entries in the source; they are usually repeats but may differ in a detail not shown here. Identical values can stand only once. About 83,000 compounds went through this panel and 20% of them were active in at least one assay; those are over-represented in the sample as a whole.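 Cells were grown in 96-well plates and exposed to the test compound at a single concentration for 48 hours; results are reported as percent growth, with values below 10 considered active.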 Values without a mark were called inactive. Active and inactive are the calls of the source.
# Tests used:
# Assay in all cases: NCI-60 one-dose screen, 48 h (100 = growth as untreated, 0 = no growth, -100 = all killed)
# T-47D breast = tested on: T-47D breast
# BT-549 breast = tested on: BT-549 breast
# MDA-MB-435 melanoma = tested on: MDA-MB-435 melanoma
# HCT-116 colon = tested on: HCT-116 colon
# HCC-2998 colon = tested on: HCC-2998 colon
# SW-620 colon = tested on: SW-620 colon
# MCF7 breast = conditions: 10 µM
# KM12 colon = conditions: 10 µM
smiles,measurement,setting,value
O=c1ccn(C2CC(O)C(COC(c3ccccc3)(c3ccccc3)c3ccccc3)O2)c(=O)[nH]1 (stereo not given),growth,T-47D breast; 10 µM,84.7%
same,growth,T-47D breast; 100 µM,25.7%
same,growth,BT-549 breast; 10 µM,84.2%
same,growth,BT-549 breast; 100 µM,13.9%
same,growth,MDA-MB-435 melanoma; 10 µM,76.1%
same,growth,MDA-MB-435 melanoma; 100 µM,45%
same,growth,HCT-116 colon; 10 µM,82.2%
same,growth,HCT-116 colon; 100 µM,33.9%
same,growth,HCC-2998 colon; 10 µM,122%
same,growth,HCC-2998 colon; 100 µM,64.2%
COc1cccc2c1C(=O)c1c(O)c3c(c(O)c1C2=O)C[C@@](O)(C(=O)CO)C[C@@H]3OC1CC(N)C(O)C(C)O1 (stereo not given in full),growth,T-47D breast; 0.0025 µM,90.7%
same,growth,T-47D breast; 1 µM,13.2%
same,growth,T-47D breast; 2.5 µM,39.5%
same,growth,T-47D breast; 10 µM,-11.3% (active)
same,growth,BT-549 breast; 0.0025 µM,81.9%
same,growth,BT-549 breast; 1 µM,5.17% (active)
same,growth,BT-549 breast; 2.5 µM,65.6%
same,growth,BT-549 breast; 10 µM,-59.2% (active)
same,growth,MDA-MB-435 melanoma; 0.0025 µM,99%
same,growth,MDA-MB-435 melanoma; 1 µM,50.1%
same,growth,MDA-MB-435 melanoma; 2.5 µM,72.5%
same,growth,MDA-MB-435 melanoma; 10 µM,-83.9% (active)
same,growth,SW-620 colon; 0.0025 µM,91.7%
same,growth,SW-620 colon; 1 µM,-1.05% (active)
same,growth,SW-620 colon; 10 µM,1.93% (active)
same,growth,HCT-116 colon; 0.0025 µM,76.1%
same,growth,HCT-116 colon; 1 µM,8.95% (active)
same,growth,HCT-116 colon; 2.5 µM,28.1%
same,growth,HCT-116 colon; 10 µM,2.8% (active)
same,growth,HCC-2998 colon; 0.0025 µM,84.7%
same,growth,HCC-2998 colon; 1 µM,59.8%
same,growth,HCC-2998 colon; 2.5 µM,-13.3% (active)
same,growth,HCC-2998 colon; 10 µM,-54.4% (active)
CS(=O)(=O)OC1CC(n2ccc(=O)[nH]c2=O)OC1COC(c1ccccc1)(c1ccccc1)c1ccccc1 (stereo not given),growth,T-47D breast; 10 µM,96.7%
same,growth,BT-549 breast; 10 µM,99.4%
same,growth,MDA-MB-435 melanoma; 10 µM,125%
same,growth,SW-620 colon; 10 µM,105%
same,growth,HCT-116 colon; 10 µM,92.9%
same,growth,HCC-2998 colon; 10 µM,106%
CCCC1CCC(=C2C(=O)CCC2=O)O1 (stereo not given),growth,T-47D breast; 10 µM,87.8% and 110%
same,growth,BT-549 breast; 10 µM,86.3% and 106%
same,growth,MDA-MB-435 melanoma; 10 µM,94.8% and 95.4%
same,growth,SW-620 colon; 10 µM,105%
same,growth,MCF7 breast,91.9% and 118%
same,growth,HCT-116 colon; 10 µM,91.9% and 107%
same,growth,HCC-2998 colon; 10 µM,104% and 99.1%
same,growth,KM12 colon,105% and 108%
COC(=O)C1=COC(C)C2C[n+]3ccc4c([nH]c5ccccc54)c3CC12 (stereo not given),growth,T-47D breast; 10 µM,100% and 91.5%
same,growth,BT-549 breast; 10 µM,107% and 102%
same,growth,MDA-MB-435 melanoma; 10 µM,106% and 109%
same,growth,SW-620 colon; 10 µM,100% and 84%
same,growth,HCT-116 colon; 10 µM,98.4% and 99.5%
same,growth,HCC-2998 colon; 10 µM,111% and 94.1%
CSC1SCC2C(=O)N(C)C(C(C)C)C(=O)OCC(NC(=O)c3cnc4ccccc4n3)C(=O)NC(C)C(=O)N(C)C1C(=O)N(C)C(C(C)C)C(=O)OCC(NC(=O)c1cnc3ccccc3n1)C(=O)NC(C)C(=O)N2C (stereo not given),growth,T-47D breast; 10 µM,-8.25% (active)
same,growth,BT-549 breast; 10 µM,-48.3% (active)
same,growth,MDA-MB-435 melanoma; 10 µM,-82.8% (active)
same,growth,MCF7 breast,2.56% (active)
same,growth,HCT-116 colon; 10 µM,-29.5% (active)
same,growth,HCC-2998 colon; 10 µM,-80.1% (active)
CCN(CC)c1ccc(NC(C(=O)c2ccccc2)c2ccccc2)cc1 (stereo not given),growth,T-47D breast; 10 µM,8.44% (active)
same,growth,BT-549 breast; 10 µM,2.75% (active)
same,growth,MDA-MB-435 melanoma; 10 µM,3.95% (active)
same,growth,SW-620 colon; 10 µM,6.54% (active)
same,growth,MCF7 breast,11.1%
same,growth,HCT-116 colon; 10 µM,-19.6% (active)
same,growth,HCC-2998 colon; 10 µM,65.1%
Clc1cc(Cl)c(Cl)nn1,growth,T-47D breast; 10 µM,79.3%
same,growth,BT-549 breast; 10 µM,82.8%
same,growth,MDA-MB-435 melanoma; 10 µM,105%
same,growth,SW-620 colon; 10 µM,107%
same,growth,MCF7 breast,86.3%
same,growth,HCT-116 colon; 10 µM,86.2%
same,growth,HCC-2998 colon; 10 µM,119%
same,growth,KM12 colon,105%
CC(=O)Nc1cc(C)ccc1C,growth,T-47D breast; 10 µM,107%
same,growth,BT-549 breast; 10 µM,112%
same,growth,MDA-MB-435 melanoma; 10 µM,102%
same,growth,MCF7 breast,105%
same,growth,HCT-116 colon; 10 µM,96.9%
same,growth,HCC-2998 colon; 10 µM,100%
CN(C)C(=S)SC(=S)N(C)C,growth,T-47D breast; 10 µM,67% and 96.3%
same,growth,BT-549 breast; 10 µM,109% and 115%
same,growth,MDA-MB-435 melanoma; 10 µM,94.6% and 93%
same,growth,HCT-116 colon; 10 µM,87% and 67.7%
same,growth,HCC-2998 colon; 10 µM,96.7% and 107%
NC1=C(Cl)C(=O)c2ccccc2C1=O,growth,T-47D breast; 10 µM,86.8%
same,growth,BT-549 breast; 10 µM,82.7%
same,growth,MDA-MB-435 melanoma; 10 µM,-87.5% (active)
same,growth,HCT-116 colon; 10 µM,54.4%
same,growth,HCC-2998 colon; 10 µM,101%
